Compound activity as filed in PubChem.
Rows were chosen to be rich in hits. Some 9.1% of all compounds tested hit in one or more screens of this group.
M1 antagonist – antagonists of rat M1 muscarinic receptor. 3.4% of 64,000 active. AID 628, 2007. B-score at 10 µM. Muscarinic acetylcholine receptor M1 (Rattus norvegicus), P08482. CHO-M1 cells, Fluo-4 calcium, ACh EC80 antagonist mode; hits give low values;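 active = calcium fluorescence response, raw or row-and-column corrected B-score, differing from the plate sample mean either way at a set confidence level, mostly lower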
Htt clearance – clearance of mutant huntingtin inclusions, primary screen, imaging, HeLa Exon1htt(103Q)mCFP, confocal imaging; 0.42% of 47,000 active; aggregate imaging; zero = plate's median compound well; inhibition, % at 1.5 µM;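 active = inhibition of aggregate fluorescence above about 70%, also judged a hit by eye on the cell image, limit read from the data, passing the limit was not always enough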;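 note: cells exposed to compound for three days before fixation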
D1 allo mod – D1 CRE-luciferase signal change, two-sided – cell-based, HEK293 D1, dopamine EC30, D1 allosteric modulator project, primary screen; dopamine EC30 potentiation; actives deviate in either direction; B-score at 10 µM; 5.9% of 58,000 active; AID 641, 2007;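 active = luminescence count or its row- and column-corrected plate score outside the 99.7% band of the plate's sample wells, on either side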
Target sequence (P21728 whole entry, looked up): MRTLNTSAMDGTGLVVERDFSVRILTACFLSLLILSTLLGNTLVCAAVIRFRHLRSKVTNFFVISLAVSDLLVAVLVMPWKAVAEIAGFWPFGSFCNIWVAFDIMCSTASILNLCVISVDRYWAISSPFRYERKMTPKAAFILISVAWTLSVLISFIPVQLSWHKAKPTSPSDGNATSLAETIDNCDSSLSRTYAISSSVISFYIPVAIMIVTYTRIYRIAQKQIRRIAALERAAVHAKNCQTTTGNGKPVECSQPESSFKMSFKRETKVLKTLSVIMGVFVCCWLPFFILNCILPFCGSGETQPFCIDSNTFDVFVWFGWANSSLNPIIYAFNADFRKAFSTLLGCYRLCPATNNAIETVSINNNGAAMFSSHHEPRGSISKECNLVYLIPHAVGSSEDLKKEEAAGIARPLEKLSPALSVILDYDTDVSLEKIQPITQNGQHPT
M1 ag – M1 muscarinic receptor agonists, primary screen, CHO-M1 cells, Fluo-4 calcium, agonist mode. Fluo-4 calcium fluorescence; hits give high values. 3% of 64,000 active. Muscarinic acetylcholine receptor M1. B-score at 10 µM;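 active = fluorescence rise, raw or as B-score row- and column-corrected plate score, outside the 99.7% band of its plate's samples, either direction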
M1 antag conf – rat M1 muscarinic receptor antagonists, confirmation, CHO cells, Fluo-4 calcium, duplicate; shares compounds with M1 antagonist; ACh EC80 antagonism; hits give low values; calcium response (max-min fluorescence) at 10 µM; 43% of 1,700 active;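 active = calcium response below the same-plate mean of wells given acetylcholine alone at its 80%-effect dose, minus 3 SD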;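 note: raw fluorescence intensity difference in arbitrary instrument units and not normalized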
mGluR4 antag – human mGluR4 response to M1 antagonist hits, M1 allosteric modulator project, cell-based, antagonist mode, secondary assay 1; shares compounds with M1 antagonist; fluorescence response (max-min) at 10 µM; CHO-mGluR4 calcium flux, Fluo-4 fluorescence, glutamate EC80; hits give low values; 0.9% of 1,700 active;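 active = fluorescence response below the plate's average for near-maximal glutamate wells, less 3 SD of those wells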;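 note: raw unnormalized fluorescence span taken in the window right after glutamate addition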
D1 PAM confirm – D1 receptor positive allosteric modulators, retest, confirmation, cell-based, HEK293 D1, CRE-luciferase, duplicate; shares compounds with D1 allo mod; dopamine EC30 potentiation; hits give high values; luminescence at 10 µM; 88% of 2,200 active; AID 642, 2007;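 active = luminescence in either of two replicates above the same-plate mean plus 3 SD of the low-dose dopamine control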
D1 no dopamine – D1 receptor agonism without dopamine, confirmation, mechanism study for D1 allosteric modulator project, cell-based, HEK293 D1, CRE-luciferase, secondary assay 1; luminescence at 10 µM; 0.8% of 1,900 active; shares compounds with D1 allo mod; luminescence, no dopamine; hits give high values; in the data active = luminescence above about 3900
Isoprot counter – alters isoproterenol CRE-luciferase response in HEK293 cells. shares compounds with D1 allo mod. HEK293 D1 CRE-luciferase, isoproterenol EC30 counter-screen; hits give high values. luminescence at 10 µM. 63% of 2,200 active. AID 647;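 active = luminescence in either replicate above plate mean of wells with a partly effective reference agonist dose plus 3 SD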;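 note: isoproterenol raises cAMP through native beta-adrenoceptor Gs so signal bypasses D1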
The depositor's hits bear a star; . = no result given.

SMILES | M1 antagonist | Htt clearance | D1 allo mod | M1 ag | M1 antag conf | mGluR4 antag | D1 PAM confirm | D1 no dopamine | Isoprot counter
CCOC(=O)Nc1ccc2c(c1)N(C(=O)CCN1CCOCC1)c1ccccc1S2 | -6.47* | . | 4.82* | -0.556 | 434* | 236 | 10492* | 1592 | 3852*
O=S1(=O)N=C(N2CCc3ccccc3C2)c2ccccc21 | -2.15* | 20.8 | 2.4* | 0.521 | 600* | 191 | 6388* | 1564 | 2628
COCCn1c(NCc2ccccc2)nc2c1c(=O)[nH]c(=O)n2C | 0.546 | . | 1.96 | -0.23 | . | . | . | . | .
Cc1ccc(-n2c(C)cc(C(=O)CSc3nncs3)c2C)cc1 | -2.02 | . | . | 1.51 | . | . | . | . | .
CCC(CC)C(=O)NCCc1cc2c(C)ccc(C)c2[nH]c1=O | -0.395 | . | -0.217 | -2.22 | . | . | . | . | .
COc1cccc(-n2c(SC)nnc2-c2cnccn2)c1 | -3.01* | 24.4 | 14.1* | 0.683 | 622 | 266 | 5740 | 1548 | 3048
CCOC(=O)C1CCN(S(=O)(=O)c2c(C)n[nH]c2C)CC1 | -0.195 | . | -0.436 | 1.13 | . | . | . | . | .
CCOC(=O)c1c(-c2cccs2)csc1NC(=O)CSc1ncn[nH]1 | -2.66* | . | 3.35* | -0.391 | 621 | 235 | 11080* | 2064 | 3016
CCOC(=O)c1sc(NC(=O)CSc2nncs2)c(C(=O)OCC)c1C | -5.03* | -90.7 | 3.96* | -0.189 | 555 | 247 | 6908* | 1576 | 2668
CC(C)OC(=O)CSc1nnc(-c2cnccn2)n1-c1ccccc1 | 0.041 | 17.4 | 5.08* | -1.2 | . | . | 7372* | 1596 | 2732
CCSc1nc2c(c(=O)n1Cc1ccccc1)SC(C)C2 (configuration not stated) | -3.73* | . | 3.44* | 1.07 | 373* | 245 | 11532* | 1552 | 3528
CCOc1ccc(C(=O)OCc2nnc(-c3cccs3)o2)cc1OC | 0.0176 | . | 15.1* | -1.27 | . | . | 16352* | 1560 | 6848*
COC(=O)Nc1ccc2c(c1)N(C(=O)CCN1CCOCC1)c1ccccc1S2 | -5.2* | -19.5 | 4.3* | -0.295 | 495* | 248 | 8120* | 1920 | 3060
COc1ccc(CN2CCN(S(=O)(=O)c3ccc(NC(C)=O)cc3)CC2)cc1OC | -2.73* | -57.9 | 5.2* | -1.46 | 529 | 212 | 15368* | 1544 | 3736*
CCOC(=O)C1=C(C)NC(=O)NC1c1ccc(OCCO)c(OC)c1 (configuration not stated) | -0.038 | -28.8 | -0.0375 | -0.00394 | . | . | . | . | .
Cc1ccc(-n2ncc(C#N)c2/N=C/N2CCCCCC2)cc1 | -1.99* | . | 20* | 0.503 | 560* | 196 | 17800* | 1536 | 4284*
Cc1ccc(NC(=O)c2cccc(OCc3c(C)noc3C)c2)c(C)c1 | -0.43 | . | 4.58* | -0.012 | . | . | 5064 | 1592 | 3508
O=C1CC(N2CCN(Cc3ccc4c(c3)OCO4)CC2)C(=O)N1CCc1ccccc1 (configuration not stated) | -1.24* | . | 2.53* | -2.47 | 482 | 220 | 4952 | 960 | 2176
CC(C)CC(=O)OCc1cn(-c2ccccc2)nn1 | . | -15.2 | . | . | . | . | . | . | .
COc1nc(Nc2ccc(OC)c(Cl)c2)nc(OC)n1 | -1.23* | -63.1 | 4.33* | -0.108 | 603 | 255 | 10816* | 1484 | 3332*
Nc1nc(CN2CCN(c3ccccc3)CC2)nc(N2CCCc3ccccc32)n1 | -3.05* | . | 4.03* | -0.12 | 659 | 252 | 8864* | 1484 | 3120
COc1ccc(-c2nnc3sc(CN4C(=O)c5ccccc5C4=O)nn23)cc1 | -1.92 | . | -0.209 | 0.98 | . | . | . | . | .
COc1cc(-c2nc(S(=O)(=O)c3ccc(C)cc3)c(N3CCOCC3)o2)cc(OC)c1OC | -13.1* | . | 5.43* | 0.427 | 569 | 183 | 8652* | 1408 | 5140*
CC(=O)c1c(C(C)=O)c(C)n(NC(=O)c2ccncc2)c1C | -0.431 | 2.1 | . | 0.71 | . | . | . | . | .
CC(=O)CCc1ccc2oc(C(=O)O)c(C)c2c1 | -0.0106 | -2.8 | -0.784 | -0.0391 | . | . | . | . | .
SMILES | M1 antagonist | Htt clearance | D1 allo mod | M1 ag | M1 antag conf | mGluR4 antag | D1 PAM confirm | D1 no dopamine | Isoprot counter
CCN(C#N)c1nc(NC(C)C)nc(NC(C)C)n1 | -3.47* | 26.0 | 9.69* | 0.427 | 607 | 246 | 22184* | 1544 | 6052*
c1cncc(-c2nc(NCc3ccco3)c3ccccc3n2)c1 | -2.74* | 45.2 | 7.28* | 1.35 | 498* | 228 | 11656* | . | 3428*
CCOC(=O)C1CCN(S(=O)(=O)c2cc(Br)cc3c2N(C(C)=O)C(C)C3)CC1 (configuration not stated) | -2.26* | . | 4.58* | 0.427 | 519 | 200 | 8392* | 1388 | 3688*
CCOC(=O)c1ccc(NC(=O)CSc2nc(C)cc(=O)[nH]2)cc1 | 0.235 | -6.9 | 0.53 | 0.204 | . | . | . | . | .
Clc1ccc(-n2nnnc2-c2ccccc2)cc1Cl | -2.63* | . | 13.3* | 0.352 | 516 | 250 | 19112* | 1808 | 3948*
CC(C)(C)CC(=O)Nc1ccc(Nc2ccccc2)cc1 | . | -30.4 | . | . | . | . | . | . | .
CCn1c(SCc2nnc(-c3ccccc3)o2)nnc1-c1ccc(S(=O)(=O)N2CCCC2)cc1 | -0.392 | -82.1 | -1.47 | 0.0111 | . | . | . | . | .
Brc1ccc(-c2nn3c(-c4ccccn4)nnc3s2)o1 | -0.685 | 42.6 | 1.54 | 0.635 | . | . | . | . | .
Cc1ccc(NC(=O)CC2SC3=NCCCN3C2=O)c(C)c1 (configuration not stated) | -0.0213 | 9.1 | 0.0113 | 1.6 | . | . | . | . | .
c1ccc(-c2nc(N3CCCCC3)nc3ccccc23)cc1 | . | -5.0 | . | . | . | . | . | . | .
CCN(CC(=O)N1CCN(C)CC1)S(=O)(=O)c1ccc(Cl)cc1 | 0.0687 | -4.1 | -0.0823 | -0.32 | . | . | . | . | .
Cc1ccnc2ccc(-c3nc4ccccc4o3)cc12 | 0.127 | . | 0.196 | -0.0345 | . | . | . | . | .
Cc1cc(NC(=O)c2cc(-c3ccccn3)nc3ccccc23)no1 | -1.19 | . | . | -0.352 | . | . | . | . | .
COc1ccc(NS(=O)(=O)c2cccc(-c3nnc4n3CCCCC4)c2)cc1 | 0.827 | -36.0 | . | 2.22 | . | . | . | . | .
